The source of these data is PubChem BioAssay (NCI).

Common to all, as to test: NCI-60 one-dose screen, 48 h (100 = growth as untreated, 0 = no growth, -100 = all killed)
Common to all, as to details: 10 µM unless noted

Assay [1] relates to DU-145 prostate.
For assay [2], the system named is K-562 leukemia.
Assay [3] relates to MALME-3M melanoma.
The subject of assay [4] is MDA-MB-231 breast.
For assay [5], the system named is RXF 393 renal.
The subject of assay [6] is SF-268 CNS.
In assay [7] the test system is SF-295 CNS.
In assay [8] the test system is SF-539 CNS.
Assay [9] deals with M14 melanoma.
The test system of assay [10] is UACC-257 melanoma.

Molecules are shown by their SMILES. About 83,000 compounds went through this panel and 20% of them were active in at least one assay; those are over-represented in the sample as a whole.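 Interpretation: 100, growth as untreated; towards 0, rising growth inhibition; 0, no net growth; 0 to -100, cell death. Compounds scoring below 10 were considered active.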 Values without a mark were called inactive. Active and inactive are the calls of the source.

As to `CC1=C(CCCNS(C)(=O)=O)C2=C(C)C3(CC3)[C@@](C)(O)C(=O)C2=C1`, the growth in [1] was 4.13% (active); in [2] it was 106%; in assay [3], -63.1% (active); in assay [4], -3.41% (active); in [5], -75.6% (active); in [6], 8.41% (active). Further, the figures for the growth in [7], in assay [8] and in [9] were 2.69% (active), -38.6% (active) and -51.3% (active), respectively.

Regarding `Cc1cc(-c2nc3cc(F)ccc3[se]2)cc(F)c1N`, the growth is 98.4% in assay [1]; 95.8% in [2]; 84.9% in [3]; 63.5% in assay [4]; 120% in [5]; 101% in [6]. In addition, the growth in [7] was 99.7%; in [8], 94.7%; in [10], 98.5%; in [9] it was 90.3%.

As to `CC[C@]12C=CCN3CC[C@]4(C(=C(C(=O)OC)C1)Nc1cc(OC)c(OC(C)=O)cc14)[C@@H]32`, the growth is 24.3% in assay [1]; 4.08% (active) in assay [2]; 112% in assay [3]; 19.7% in assay [4]; 37.1% in assay [5]; 19.5% in [6]. Moreover, the values for the growth in [7], in assay [8] and in assay [9] were 20.4%, 11.2% and 13.9%, respectively.

`N#C[Se]Cc1cc(-c2ccccc2)n(-c2ccc(S(N)(=O)=O)cc2)n1`: the growth in [1] was -85.6% (active); in assay [2], 4.33% (active); in assay [3] it was -47% (active); in [4], -68.3% (active); in assay [5], -3.45% (active); in assay [6] it was -59.8% (active). Also, the values for the growth in assay [7], in assay [10] and in [9] were -55.8% (active), -70.2% (active) and -62.2% (active), respectively.

Turning to `C[N+]12CN3CN(CN(C3)C1)C2`, the growth was 119% in assay [1]; 198% in assay [2]; 111% in assay [3]; 133% in [4]; 111% in assay [5]; 106% in assay [6]. The growth was 117% in assay [7], 102% in assay [8] and 103% in assay [9].

Turning to `C=CCCCN=C=S`, the growth was 60.5% in [1]; 59.8% in [2]; 76.7% in assay [3]; 68.3% in assay [4]; 80% in assay [5]; 77.4% in [6]. Also, the growth in assay [7] is 92.4%; in assay [10] it was 62.5%; in assay [9], 60.9%.

`[Cl][Hg][c]1cc[c]([Hg][Cl])o1`: the growth was 70.6% in assay [1]; 7.68% (active) in [2]; -51.6% (active) in [3]; 22.7% in [4]; 62.1% in assay [5]; 51.3% in assay [6]. The growth in assay [7] was 93.4%; in assay [8], 75%; in assay [10], 65.5%; in assay [9], 14.8%.

As for `COc1ccc(O)c(CNC(=O)CN2CCCC2=O)c1`, the growth in assay [1] is 108%; in assay [2] it was 99.4%; in assay [3] it was 96.6%; in assay [4], 96.5%; in assay [5] it was 109%; in assay [6], 96.8%. Also, the growth was 103% in assay [7], 104% in [10] and 98% in [9].

Turning to `COc1ccc(C(=O)c2sc3nc4c(cc3c2N)N2CCC4CC2)cc1OC`, the growth in assay [1] is 103%; in assay [2], 73.3%; in assay [3], 93%; in assay [4], 66.9%; in [5], 85.6%; in [6], 105%. Besides, the growth in [7] is 88.9%; in assay [10], 111%; in assay [9], 109%.

As for `CCC1CN1CCCCN1CC1CC` (stereo not drawn), the growth was 108% in assay [1]; 114% in assay [2]; 91.6% in assay [3]; 96.7% in assay [4]; 105% in assay [5]; 103% in [6]. For the same molecule, the growth in assay [7] was 95.3%; in assay [8], 100%; in assay [10], 97%; in assay [9] it was 98%.

As for `COc1cc(NCCCN=C(N)N)c2ncccc2c1`, the growth in [1] was 103%; in assay [2], 93.7%; in [3] it was 21.1%; in assay [4] it was 64.8%; in [5] it was 102%; in [6], 25.2%. In addition, the growth in [7] was 88.6%; in assay [10], 90.3%; in [9] it was 100%.

For the molecule `CN1C(=O)N[C@H]2[C@@H]3NC(=O)c4ccc(Br)n4[C@@H]3C[C@]21O`, the growth in [1] was -8.47% (active); in assay [2], -2.38% (active); in assay [3], -27.3% (active); in assay [4] it was -28% (active); in assay [5], -27.5% (active); in assay [6], -2.59% (active). In addition, the growth in assay [7] is -36.2% (active); in [8], -59.8% (active); in [9], -70.8% (active).

As for `[Au+].[N-]=C=O.c1ccc(CN2[CH-]N(Cc3ccccc3)C(c3ccccc3)=C2c2ccccc2)cc1`, the growth was 86.5% in [1]; 20.8% in [2]; 70% in [3]; 86.4% in [4]; 83% in assay [5]; 84.5% in assay [6]. The growth in [8] is 110%; in [10], 99.8%; in [9], 81.3%.

`CC1CCCC(C[N+](C)(C)C)C1=O` (stereo not drawn): the growth in [1] is 115%; in [2], 88.3%; in [3] it was 76.5%; in assay [4] it was 104%; in assay [5], 112%; in assay [6], 112%. For the same molecule, the growth is 94.2% in [8], 112% in [10] and 101% in assay [9].

Turning to `Clc1ccc2nnnn2n1`, the growth in assay [1] is 3.28% (active); in assay [2] it was -11.3% (active); in [3], 66.2%; in assay [4], 36.8%; in assay [6], 25%; in assay [7], 67.7%. The results for the growth in [8], in assay [10] and in assay [9] were 47%, 41.1% and 37.7%, respectively.
